# Source: PubChem BioAssay (Broad Institute)
# Shown is part of a subset that was picked to be rich in hits.
# ROS inducer: ROS inducers in U2OS cancer cells, primary screen, cell-based, H2DCF-DA fluorescence | U2OS ROS induction | hit rate 2% among 46,000 | ROS induction (% of piperlongumine), % at 10 µM; in the data active = ROS induction above about 79%, passing the limit was not always enough;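 also: 0% = DMSO vehicle median and 100% = reference compound median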
# NOMO-1 viab: NOMO-1 AML cell viability reduction, primary screen, STK33 inhibitor project, CellTiter-Glo luminescence; NOMO-1 AML viability, 72 h; inhibition, % (test concentration not listed); hit rate 7.5% among 37,000; AID 2330, 2010; in the data active = inhibition above about 80%
# * hit, by the source's call; ? = inconclusive; · = no result shown.
SMILES,ROS inducer,NOMO-1 viab
O=C(NCc1cccs1)C1CCN(c2ncnc3c2sc2cccc(F)c23)CC1,52,·
C[C@H](CO)N1C[C@H](C)[C@H](CN(C)Cc2ccc3c(c2)OCO3)Oc2ccc(NC(=O)Cc3cn(C)c4ccccc34)cc2C1=O,8,92*
Cc1ccc2ccc(C(Nc3ccccn3)c3ccc(C(C)C)cc3)c(O)c2n1 (stereo not drawn),24,108*
C[C@@H]1CN([C@H](C)CO)C(=O)c2cccc(NC(=O)C3CCOCC3)c2O[C@H]1CN(C)S(=O)(=O)c1ccc(F)cc1,-1,-5
COC(OC)c1ccc(C#N)c(SCc2ccc(Cl)cc2)n1,-15,·
C[C@@H]1CN([C@@H](C)CO)C(=O)c2cccc(NS(=O)(=O)c3ccc(F)cc3)c2O[C@H]1CN(C)Cc1ccc(-c2ccccc2)cc1,?,34
C=CCn1c(SCC(=O)NCCc2ccccc2)nc2sc3c(c2c1=O)CCCC3,-3,·
COc1ccc(Cl)cc1NC(=O)CN(c1cccc(F)c1)S(C)(=O)=O,·,30
C[C@@H]1CN([C@H](C)CO)C(=O)c2cc(NC(=O)Cc3cn(C)c4ccccc34)ccc2O[C@@H]1CN(C)Cc1ccc(Cl)c(Cl)c1,11,112*
COc1c(C)c(O)c(C)c(O)c1C(=O)CCc1ccccc1,-1,45
C=C(C)[C@@H]1CC[C@]2(C(=O)O)CC[C@]3(C)[C@H](CCC4[C@]5(C)C(CC[C@]43C)[C@@](C)(CO)[C@@H](O)[C@@H]5C(=O)O)C12 (stereo partly drawn),-2,9
CCCCc1ccc2nc(NC(=O)OC)[nH]c2c1,10,120*
C[C@@H]1CN([C@H](C)CO)C(=O)c2cccc(NC(=O)Nc3ccccc3)c2O[C@H]1CN(C)Cc1ccc(C(F)(F)F)cc1,26,91*
C[C@@H]1CN([C@H](C)CO)C(=O)c2cc(NC(=O)Cc3cn(C)c4ccccc34)ccc2O[C@H]1CN(C)Cc1ccc(Cl)c(Cl)c1,23,?
COc1ccc(NC(=O)C(C)N(c2ccc(C)cc2)S(C)(=O)=O)c(OC)c1 (stereo not drawn),5,7
COCCOC(=O)N1C(=O)[C@@]2(c3cc(C#CCC(C(=O)OC)C(=O)OC)ccc31)[C@H](C(=O)N1CCN(c3ncccn3)CC1)[C@H]1C(=O)O[C@H](c3ccccc3)[C@H](c3ccccc3)N1[C@@H]2c1ccc(O)cc1,50,·
Cc1ccc(C(=O)CC2(O)C(=O)N(Cc3cccc4ccccc34)c3ccccc32)o1 (stereo not drawn),·,36
CCn1c(=S)[nH]c2ccccc2c1=O,0,-17
O=C(Nc1ccc(N2CCCCC2)cc1)c1ccncc1,87*,41
Cc1ccc(S(=O)(=O)N(C)C[C@H]2Oc3ccc(NC(=O)Nc4ccc(C(F)(F)F)cc4)cc3C(=O)N([C@H](C)CO)C[C@H]2C)cc1,-1,92*
CCOC(=O)c1c(-c2ccccc2)oc2ccc(O)c(CSCC(=O)Nc3ccccc3)c12,20,126*
COc1ccc(Cl)cc1NC(=O)CN(Cc1ccccc1)S(C)(=O)=O,·,-8
COC(=O)[C@H](Cc1ccc(O)cc1)NC(=O)c1cccc(Cl)c1,14,110*
CCCCc1nc2sc3c(NCc4ccccc4)ncnc3c2c2c1COC(C)(C)C2,-9,·
Cc1noc(C)c1S(=O)(=O)Nc1ccc2c(c1)C(=O)N([C@@H](C)CO)C[C@H](C)[C@@H](CN(C)C(=O)Nc1ccc3c(c1)OCO3)O2,-9,-24
SMILES,ROS inducer,NOMO-1 viab
COc1ccc(N2C(=O)CC(SCC(=O)Nc3cccc(Br)c3)C2=O)cc1 (stereo not drawn),11,18
O=c1[nH]c2ccccc2n1CCCSc1nc2ccccc2[nH]1,25,62
C[C@H]1CN([C@@H](C)CO)C(=O)Cc2cc(NC(=O)CCN3CCOCC3)ccc2O[C@H]1CN(C)Cc1ccc(C(F)(F)F)cc1,8,-4
C=C1C(=O)O[C@@H]2/C=C(/COC(C)=O)CC/C=C(/CO)CC[C@@H]12,42,117*
O=C1c2c(O)ccc(O)c2C(=O)c2c(NCCNCCO)ccc(NCCNCCO)c21,-7,120*
CCc1ccc(C(Nc2cc(C)ccn2)c2ccc3cccnc3c2O)cc1 (stereo not drawn),15,112*
COc1ccc(I)cc1C(Nc1cc(C)ccn1)c1ccc2cccnc2c1O (stereo not drawn),-6,111*
COc1ccc(NC(=O)Nc2ccc3c(c2)C(=O)N([C@H](C)CO)C[C@@H](C)[C@@H](CN(C)Cc2ccc(Oc4ccccc4)cc2)O3)cc1,14,122*
COc1ccc(NC(=O)N(C)C[C@@H]2Oc3c(NC(=O)Nc4ccc5c(c4)OCO5)cccc3C(=O)N([C@H](C)CO)C[C@H]2C)cc1,-7,3
Cc1ccccc1C(C#N)C(CC#N)c1ccccc1 (stereo not drawn),0,·
